Results on twelve compounds are retold here after PubChem BioAssay (NCATS).

Structures are written as SMILES. Results filed as inconclusive are left out. Values without a mark were called inactive. Calls come from the whole dose curve; as a rule, active = well fitted inhibition curve with a large enough effect; inconclusive = small, poorly fitted or top-dose-only effect; inactive = no such curve, though single readings can be large or run the other way.

This experiment addresses Retinaldehyde dehydrogenase 3 (Homo sapiens) (UniProt P47895). The experiment can be described thus: qHTS for Inhibitors of the Aldehyde Dehydrogenase Family (ALDH1A3) Primary screen (AID 2061315).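 Note: plate controls were DMSO vehicle for no effect and reference inhibitor for full effect.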 The note with it: ALDH inhibition qHTS; series mostly up to 56 µM; activity change, negative = inhibition: at the top concentration. Background: In qHTS, concentration-response curves come from the screen itself.
As for `C=CC(C)(O)CC/C=C(\C)C(=O)O[C@@H]1[C@@H](O)[C@H](OC(C)(C=C)CC/C=C(\C)C(=O)O)O[C@H](CO)[C@H]1OC(=O)/C(C)=C/CCC(C)(O)C=C` (some centres not stated), the “activity change, negative = inhibition” value was 3.53% [at 16.9 µM].

Turning to `CC(=O)OC1C(O)CC2(C)C(CCC(C)C23Cc2c(O)cc(CO)c(C=O)c2O3)C1(C)C` (configuration not stated), the “activity change, negative = inhibition” value was 11.8% [at 28 µM].

As for `CC(C)=CCC(O)/C(C)=C/CO[C@@H]1O[C@H](CO)[C@@H](O)[C@H](O)[C@H]1O` (some centres not stated), the “activity change, negative = inhibition” value was -2%.

Regarding `CC(/C=C/C1(O)C(C)(C)CC(O)CC1(C)O)OC1OC(CO)C(O)C(O)C1O` (configuration not stated), the “activity change, negative = inhibition” value is 15.4% [at 28 µM].

As for `C=C1CC2[C@@]3(C)C=CC(=O)C(C)(C)C3=C(O)C(=O)[C@@]2(C)C2(C(=O)OC)C(=O)C(C)OC(=O)[C@@]12C` (some centres not stated), the “activity change, negative = inhibition” value was 5.26% [at 28 µM].

With `OC[C@H]1O[C@@H](Oc2cc(O)c3c(c2)O[C@@H](c2ccc(O)cc2)[C@H](O)C3)[C@H](O)[C@@H](O)[C@@H]1O`, the “activity change, negative = inhibition” value was -12% [at 28 µM].

Regarding `CC(=O)OC1CC2C(C)(C)C(=O)C=CC2(C)C2CC(=O)C3=C(CCC3C3=CC(O)OC3=O)C12C` (configuration not stated), the “activity change, negative = inhibition” value was 7.37% [at 28 µM].

As to `CC(C)=CCC/C(C)=C/CO[C@@H]1O[C@H](CO)[C@@H](O)[C@H](O)[C@H]1O`, the “activity change, negative = inhibition” value was 6.04%.

As to `COc1c2c(c(C)c3c1C(=O)OC3)OC1(C)CC(O)C34OC(OC)(OC3(C)C)C(O)CC4(C)C1C2` (configuration not stated), the “activity change, negative = inhibition” value is -0.806% [at 28 µM].

On to `C=CC(C)(O)C1CC2C3(C)CCCC(C)(C)C3C(O)C(O)C2(C)O1` (configuration not stated), for which the “activity change, negative = inhibition” value is -8.07%.

For `CC1=C(c2ccc(NC(=O)c3c(F)cccc3F)cc2)CN(c2nccs2)CC1`, the “activity change, negative = inhibition” value is 17%.

Consider `CC1OC(=O)C[C@@H]2C(C(=O)O)=CO[C@@H](O[C@H]3O[C@H](CO)[C@@H](O)[C@H](O)[C@H]3O)[C@H]12` (some centres not stated), for which the “activity change, negative = inhibition” value was -7.52%.
